About 79,000 compounds went through this panel and 15% of them were active in at least one assay; those are over-represented in the sample as a whole. Calls of active or inactive are those of the source. Cut-off read from the data, not from the text of the source: active = growth inhibition above about 70%; inactive = the rest.
Legend:
[1] = NCI Yeast Anticancer Drug Screen. Data for the rad52 strain (AID 147);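 note: 0% = growth of vehicle-treated control cultures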; conditions: S. cerevisiae rad52 mutant growth inhibition, active compounds read high
Outline: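 Yeast strain carrying a DNA damage repair alteration was exposed to test compounds. Growth inhibition was measured relative to vehicle-treated controls.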

[2] = NCI Yeast Anticancer Drug Screen. Data for the wt1 strain (AID 149);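 note: 0% = growth of vehicle-treated wt1 cultures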; conditions: S. cerevisiae wt1 strain (SPY 50644) growth inhibition, active compounds read high
Outline: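 Yeast wt1 strain exposed to compounds; growth inhibition measured relative to vehicle-treated controls.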

[3] = NCI Yeast Anticancer Drug Screen. Data for the rad50EPP+ strain (AID 151);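 note: 0% = growth of vehicle-treated control cultures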; conditions: S. cerevisiae rad50 mutant strain, active compounds read high
Outline: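 Yeast strain carrying rad50 alteration (rad50EPP+) exposed to compounds; growth inhibition measured relative to vehicle-treated controls.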

[4] = NCI Yeast Anticancer Drug Screen. Data for the mgt1 strain (AID 153); conditions: S. cerevisiae mgt1 mutant growth inhibition, active compounds read high
Outline: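 Yeast mgt1 strain (DNA repair/cell-cycle alteration panel) exposed to compounds; growth inhibition measured relative to vehicle-treated controls.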

[5] = NCI Yeast Anticancer Drug Screen. Data for the rad50 strain (AID 155);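 note: 0% = growth of vehicle-only cultures of the same strain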; conditions: S. cerevisiae rad50 strain growth inhibition, active compounds read high
Outline: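 Yeast carrying a defined DNA repair defect were exposed to test compounds, and growth was compared with vehicle-treated controls to give percent inhibition.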

[6] = NCI Yeast Anticancer Drug Screen. Data for the mec2-1 strain (AID 157); conditions: S. cerevisiae mec2-1 strain, active compounds read high
Outline: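 mec2-1 yeast strain, carrying an alteration in DNA damage repair or cell cycle control, was exposed to compounds; growth inhibition was measured relative to vehicle-treated controls.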

[7] = NCI Yeast Anticancer Drug Screen. Data for the rad14 strain (AID 159);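 note: 0% = growth of vehicle-treated control cultures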; conditions: S. cerevisiae rad14 strain growth inhibition, active compounds read high
Outline: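 Yeast cells carrying a defined DNA-repair defect were exposed to compounds, and growth inhibition was calculated relative to vehicle-treated control cultures.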

[8] = NCI Yeast Anticancer Drug Screen. Data for the sgs1 mgt1 strain (AID 161);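 note: 0% = growth of cultures given vehicle only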; conditions: S. cerevisiae sgs1 mgt1 strain, active compounds read high
Outline: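 This yeast growth screen uses a strain with defined DNA-repair lesions; compound-treated growth is compared with vehicle-treated growth.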

[9] = NCI Yeast Anticancer Drug Screen. Data for the CLN2oe strain (AID 163);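 note: 0% = growth of vehicle-only control cultures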; conditions: S. cerevisiae CLN2oe strain, active compounds read high
Outline: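 Yeast cells carrying a defined cell-cycle control alteration were exposed to test compounds. Growth inhibition was scored against vehicle-treated control cultures.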

[10] = NCI Yeast Anticancer Drug Screen. Data for the cln2 rad14 strain (AID 165);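 note: 0% = growth equal to vehicle treated cultures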; conditions: S. cerevisiae cln2 rad14 strain, active compounds read high
Outline: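 Yeast carrying cln2 and rad14 alterations (cell cycle control and DNA damage repair) were exposed to compounds. Growth inhibition was measured against vehicle-treated controls.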

[11] = NCI Yeast Anticancer Drug Screen. Data for the bub3 strain (AID 167); conditions: S. cerevisiae bub3 mutant strain, active compounds read high
Outline: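 Compounds were applied to a genetically altered yeast strain carrying a cell-cycle control defect. Growth inhibition was scored against vehicle-treated controls.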

[12] = NCI Yeast Anticancer Drug Screen. Data for the wt2 strain (AID 169);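 note: 0% = growth of vehicle-treated yeast cultures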; conditions: S. cerevisiae wt2 strain growth inhibition, active compounds read high
Outline: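 Yeast cells were exposed to test compounds, and growth inhibition was measured relative to vehicle-treated controls.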

[13] = NCI Yeast Anticancer Drug Screen. Data for the mlh1 strain (AID 171);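 note: 0% = growth of vehicle-treated control cultures of the same strain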; conditions: S. cerevisiae mlh1 strain growth inhibition, active compounds read high
Outline: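 Yeast carrying a defined genetic alteration in DNA damage repair or cell cycle control were exposed to test compounds. Growth inhibition was measured relative to vehicle-treated controls.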

[14] = NCI Yeast Anticancer Drug Screen. Data for the mlh1 rad18 strain (AID 175); conditions: S. cerevisiae mlh1 rad18 strain growth inhibition, active compounds read high
Outline: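 Growth inhibition of the yeast strain was measured after compound exposure and expressed relative to vehicle-treated controls. The strain carries defined defects in DNA damage repair.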

[15] = NCI Yeast Anticancer Drug Screen. Data for the rad18 strain (AID 177); conditions: S. cerevisiae rad18 mutant growth inhibition, active compounds read high
Outline: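 Yeast carrying a defined DNA damage repair alteration were exposed to compounds. Growth inhibition was expressed relative to vehicle-treated controls.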

[16] = NCI Yeast Anticancer Drug Screen. Data for the sgs1 strain (AID 173);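 note: 0% = growth of vehicle-only control cultures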; conditions: S. cerevisiae sgs1 mutant, active compounds read high
Outline: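 Yeast mutant strains carrying defined defects in DNA damage repair or cell cycle control were exposed to test compounds. Growth inhibition was scored against vehicle-treated controls.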

[17] = at 5.0 µM (retest, dose inferred, filed as 0.5)
[18] = at 50.0 µM (retest, dose inferred, filed as 5.0)

Measured: growth inhibition

O=[N+]([O-])c1ccc2nc3ccccc3cc2c1
inactive: [1]; at 1.2 µM 3% | [1]; at 3.7 µM 13% | [1]; at 11.0 µM 35% | [2]; at 1.2 µM -5% | [2]; at 3.7 µM -4% | [2]; at 11.0 µM -7% | [2]; at 33.0 µM 21% | [3]; at 1.2 µM 22% | [3]; at 3.7 µM 63% | [4]; at 1.2 µM -1% | [4]; at 3.7 µM -5% | [4]; at 11.0 µM -1% | [4]; at 33.0 µM 29% | [5]; at 1.2 µM 1% | [5]; at 3.7 µM 22% | [5]; [17] -16% | [5]; at 11.0 µM 59% | [6]; at 1.2 µM -2% | [6]; at 3.7 µM 1% | [6]; [17] -37% | [6]; at 11.0 µM 8% | [6]; at 33.0 µM 27% | [6]; at 50.0 µM 55.5% | [7]; at 1.2 µM 0% | [7]; at 3.7 µM 9% | [7]; at 11.0 µM 20% | [7]; at 33.0 µM 45% | [8]; [17] -40% | [8]; at 50.0 µM 68.2% | [9]; at 1.2 µM -6% | [9]; at 3.7 µM -2% | [9]; at 11.0 µM 5% | [9]; at 33.0 µM 18% | [9]; at 100.0 µM 54% | [10]; [17] -59% | [10]; [18] 16% | [10]; at 50.0 µM 0.1% | [11]; at 1.2 µM -2% | [11]; at 3.7 µM -2% | [11]; [17] -51% | [11]; at 11.0 µM 14% | [11]; at 33.0 µM 39% | [11]; at 50.0 µM 69% | [12]; at 1.2 µM 0% | [12]; at 3.7 µM 1% | [12]; at 11.0 µM 3% | [12]; at 33.0 µM 33% | [13]; at 1.2 µM 7% | [13]; at 3.7 µM 0% | [13]; at 11.0 µM 14% | [13]; at 33.0 µM 51% | [14]; [17] -71% | [15]; at 1.2 µM 14% | [15]; at 3.7 µM 32% | [15]; at 11.0 µM 67%
active: [1]; at 33.0 µM 74% | [1]; at 100.0 µM 96% | [2]; at 100.0 µM 81% | [3]; at 11.0 µM 85% | [3]; at 33.0 µM 90% | [3]; at 100.0 µM 96% | [4]; at 100.0 µM 86% | [5]; at 33.0 µM 89% | [5]; [18] 92% | [5]; at 50.0 µM 87% | [5]; at 100.0 µM 95% | [6]; [18] 85% | [6]; at 100.0 µM 84% | [7]; at 100.0 µM 91% | [8]; [18] 89% | [11]; [18] 91% | [11]; at 100.0 µM 94% | [12]; at 100.0 µM 89% | [13]; at 100.0 µM 96% | [14]; [18] 90% | [14]; at 50.0 µM 89.1% | [15]; at 33.0 µM 87% | [15]; at 100.0 µM 96%

O=c1ssc2ncccc12
active: [1]; at 11.0 µM 71% | [1]; at 33.0 µM 95% | [1]; at 100.0 µM 99% | [2]; at 100.0 µM 97% | [3]; at 33.0 µM 86% | [3]; at 100.0 µM 97% | [4]; at 33.0 µM 84% | [4]; at 100.0 µM 99% | [5]; at 11.0 µM 82% | [5]; at 33.0 µM 97% | [5]; [18] 99% | [5]; at 50.0 µM 97.1% | [5]; at 100.0 µM 99% | [6]; at 33.0 µM 83% | [6]; [18] 96% | [6]; at 50.0 µM 91.2% | [6]; at 100.0 µM 97% | [7]; at 33.0 µM 97% | [7]; at 100.0 µM 99% | [8]; [18] 96% | [8]; at 50.0 µM 93.2% | [9]; at 33.0 µM 85% | [9]; at 100.0 µM 97% | [10]; [18] 90% | [12]; at 100.0 µM 98% | [13]; at 33.0 µM 95% | [13]; at 100.0 µM 99% | [16]; at 11.0 µM 72% | [16]; at 33.0 µM 96% | [16]; at 100.0 µM 99% | [14]; [18] 98% | [14]; at 50.0 µM 96.7% | [15]; at 11.0 µM 74% | [15]; at 33.0 µM 97% | [15]; at 100.0 µM 99%
inactive: [1]; at 1.2 µM 3% | [1]; at 3.7 µM 15% | [2]; at 1.2 µM 2% | [2]; at 3.7 µM -2% | [2]; at 11.0 µM 11% | [2]; at 33.0 µM 47% | [3]; at 1.2 µM -5% | [3]; at 3.7 µM 6% | [3]; at 11.0 µM 45% | [4]; at 1.2 µM -1% | [4]; at 3.7 µM 10% | [4]; at 11.0 µM 41% | [5]; at 1.2 µM 15% | [5]; at 3.7 µM 49% | [5]; [17] 24% | [6]; at 1.2 µM 3% | [6]; at 3.7 µM 6% | [6]; [17] 14% | [6]; at 11.0 µM 29% | [7]; at 1.2 µM 7% | [7]; at 3.7 µM 14% | [7]; at 11.0 µM 49% | [8]; [17] 31% | [9]; at 1.2 µM -7% | [9]; at 3.7 µM 6% | [9]; at 11.0 µM 45% | [10]; [17] 21% | [10]; at 50.0 µM 49.6% | [12]; at 1.2 µM -6% | [12]; at 3.7 µM -4% | [12]; at 11.0 µM 15% | [12]; at 33.0 µM 57% | [13]; at 1.2 µM 9% | [13]; at 3.7 µM 20% | [13]; at 11.0 µM 56% | [16]; at 1.2 µM 4% | [16]; at 3.7 µM 12% | [14]; [17] 56% | [15]; at 1.2 µM 7% | [15]; at 3.7 µM 27%

Source: PubChem BioAssay (NCI)
